From PubChem
In the library only some 2.1% were active in any assay of this set; here they are far more common.
B2AR arrestin – beta2AR (human) beta-arrestin recruitment activity; P07550; beta-arrestin recruitment to beta2AR, cell-based reporter; Potency, µM (highest dose often 46.1 µM), inactives show at the highest dose activation, usual class: activators; actives 0.02% (n = 330,000); AID 492947;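 note: potency is the fitted concentration of half-maximal effect; 0% = DMSO controls and full agonism = EC100 isoproterenol or metaproterenol; nearly all actives have a fitted effect of over 65% in size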
Target sequence (P07550 whole entry, looked up): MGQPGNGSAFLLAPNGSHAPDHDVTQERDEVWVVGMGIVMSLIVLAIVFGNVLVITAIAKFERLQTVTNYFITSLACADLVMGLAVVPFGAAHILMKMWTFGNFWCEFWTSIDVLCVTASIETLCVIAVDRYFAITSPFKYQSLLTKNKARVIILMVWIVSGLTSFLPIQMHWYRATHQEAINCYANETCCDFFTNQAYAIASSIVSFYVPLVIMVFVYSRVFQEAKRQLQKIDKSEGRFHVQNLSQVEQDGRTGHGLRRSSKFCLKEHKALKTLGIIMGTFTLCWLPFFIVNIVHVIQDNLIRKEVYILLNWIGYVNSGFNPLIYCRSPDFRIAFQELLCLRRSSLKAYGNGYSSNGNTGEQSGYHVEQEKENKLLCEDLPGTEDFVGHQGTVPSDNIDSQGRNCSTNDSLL
p53 reactivator – re-activators of mutant p53; AID 504706; actives 0.063% (n = 320,000); Potency, µM (titrated, usually from 92.2 µM), without a hit: at the highest dose activity change, positive = activation, hits mostly activators; H1299 p53-A138V BP100-luciferase reporter, luminescence, 24 h; note: potency is the fitted concentration of half-maximal effect; % of control where 0% means no effect; nearly all actives have a fitted effect of over 45% in size
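H1299 (p53-null), stable ts p53-A138V + BP100-Luc; 1000 cells/well, Opti-MEM/10% FBS; cpd 4 pt, 1:5; 24 h, 37 deg C, 5% CO2; detection reagent 10 min RT; luminescence.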
uPA generation – blocks generation of uPA at the cell surface; cell surface uPA generation assay, qHTS; Potency, µM (doses to about 38.3 µM), for the others: at the top dose activity change, negative = inhibition, hits mostly inhibitors; actives 0.31% (n = 330,000); active = well fitted inhibition curve with a large enough effect; inconclusive = small, poorly fitted or top-dose-only effect; inactive = no such curve, though single readings can be large or run the other way; tested in mouse RAW 264.7 cells; note: potency is the fitted concentration of half-maximal effect; % is set by controls: 0 for no effect and ±100 for the full control effect; nearly all actives have a fitted effect of over 55% in size
ClpP mod – qHTS Assay for Activators of ClpP; ATP-dependent Clp protease proteolytic subunit (Bacillus subtilis (strain 168)), P80244; purified B. subtilis ClpP, FRET peptide cleavage, 20 min; Potency, µM (doses to about 57.5 µM), inactives show at the highest dose activity change, negative = active; actives 1.9% (n = 340,000); AID 651965, 2013; active = well fitted falling curve with a large enough effect; inconclusive = small, poorly fitted or top-dose-only effect; inactive = no such curve, though single readings can be large or run the other way; note: potency is the fitted concentration of half-maximal effect; the source files actives as falling curves though it sought activators and does not explain the sign; nearly all actives have a fitted effect of over 65% in size
Target sequence (P80244 whole entry, looked up): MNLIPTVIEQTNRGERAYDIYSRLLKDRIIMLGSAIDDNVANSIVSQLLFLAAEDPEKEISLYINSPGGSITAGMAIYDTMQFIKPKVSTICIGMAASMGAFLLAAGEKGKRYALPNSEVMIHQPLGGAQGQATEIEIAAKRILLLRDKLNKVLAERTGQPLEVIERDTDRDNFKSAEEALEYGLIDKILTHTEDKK
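FRET quenching reversal measured ClpP activation: 10 microg/mL B. subtilis ClpP at pH 8 with the FRET-FV decapeptide, read at 430 nm after 320 nm excitation. The 20-min minus 0-min signal was scaled between DMSO/no-enzyme wells and ADEP (5.8 microM final).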
Mito fusion act – mitochondrial division inhibition or fusion activation; S. cerevisiae fusion-defective mutant growth rescue, CellTiterGlo 48 h; Potency, µM (highest dose often 46.1 µM), without a hit: at the highest dose growth rescue (activation), most hits filed as activators; actives 0.23% (n = 320,000); AID 485298; note: potency is the fitted concentration of half-maximal effect; % of control where 0% means no effect; nearly all actives have a fitted effect of over 45% in size
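Yeast fusion mutant, YPEG (non-fermentable carbon), compound, 48 h at 37C non-permissive; CellTiterGlo added, 10 min RT, luminescence read. Rescued growth = division inhibition.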
Giardia killer – kills Giardia lamblia. Giardia lamblia trophozoite viability. activity change, % at 7.66 µM, hits read low. actives 0.15% (n = 340,000). AID 540267; in the data active = activity change below about -80%; inconclusive = between about -30% and that limit;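 note: parasites exposed to compound for two days anaerobically before the ATP read; % is set by controls: 0 for no effect and ±100 for the full control effect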
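ATP-content bioluminescence gauges trophozoite survival. Cells (100/well) receive compound and incubate anaerobically for 48 hrs at 37 deg C; detection reagent follows for 15-30 min at room temperature.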
Active calls of the source: *; ? = inconclusive; / = no result shown. Unless noted, calls come from the whole dose curve; as a rule, active = well fitted curve in the direction sought with a large enough effect; inconclusive = small, poorly fitted or top-dose-only effect, or another doubt; inactive = no such curve, though single readings can be large; an effect the other way counts as inactive or inconclusive.

SMILES	B2AR arrestin	p53 reactivator	uPA generation	ClpP mod	Mito fusion act	Giardia killer
CCOc1cc(C2Nc3ccccc3C(=O)N2c2ccccc2OC)ccc1O (centres undefined)	-1%	2%	-9%	?	1%	-10
Cc1nnc(NC(=O)c2cc(-c3ccco3)nc3ccccc23)s1	-2%	4%	/	/	9%	/
O=C(Nc1cccc(OCc2cc(=O)n3ccccc3n2)c1)Nc1cccc(C(F)(F)F)c1	/	/	/	-6%	/	/
Clc1ccc(-c2nnc(-c3ccc4ccccc4c3)o2)cc1	/	/	0%	2%	/	-10
COc1ccc(NC(=O)CN(C)C(=O)/C=C/c2ccc(OCc3ccccc3)cc2)cc1	0%	-5%	/	28µM*	0%	7
O=C(CN1CCCCCC1)Nc1ccc([N+](=O)[O-])cc1Cl	0%	0%	7%	10µM*	-3%	-5
O=C(Nc1ccccc1[N+](=O)[O-])c1csnn1	/	/	/	-2%	/	/
COc1ccc2c(c1)CC(C(=O)NCCN1CCN(c3cccc(Cl)c3)CC1)CO2 (centres undefined)	/	/	/	-1%	/	/
N#CC(C(=S)Nc1ccccc1)c1nc2ccccc2[nH]1 (centres undefined)	1.8µM*	18%	-28%	1%	4%	6
COc1cccc(NC(=O)CN(C)C(=O)C(Sc2ccccc2)c2ccccc2)c1 (centres undefined)	-1%	0%	2%	28µM*	14%	26
O=C(Cn1c2ccccc2c2nc3n(c(=O)c21)CCS3)Nc1ccccc1C(F)(F)F	0%	0%	7%	/	12%	18
N#Cc1c(N2CCCCC2)nc(N2CCCCC2)c2c1CCN(Cc1ccccc1)C2	-1%	14%	/	11µM*	9%	5
Cc1noc(Cn2c(=O)c3cc4c(cc3n(CC(=O)Nc3cccc(Cl)c3)c2=O)OCO4)n1	/	/	/	-25%	/	/
Cn1cnnc1Sc1ccc(/C=C/C(=O)c2ccc(O)cc2)cc1[N+](=O)[O-]	0%	-5%	8.9µM*	0%	3%	-4
O=[N+]([O-])c1cc([N+](=O)[O-])c2nonc2c1Nc1ccc(O)cc1	0%	6%	11µM*	-1%	1%	-2
COc1cccc(C(=O)Oc2c(Br)cc(Br)cc2/C=N/NC(=O)c2cc(C)[nH]n2)c1	0%	6%	4µM*	0%	26%	-5
CC(=O)Nc1ccc(S(=O)(=O)N(C)CC(=O)OCC(=O)NNC(=O)c2ccccc2F)cc1	0%	0%	2%	11µM*	-2%	-29
CCC(=O)N1c2ccccc2CC1C(=O)NCCc1ccccc1OC (centres undefined)	/	/	/	-3%	/	/
COc1cc2c(NC3CCN(C)CC3)nc(N3CCN(C)CC3)nc2cc1OCCCN(C)C	/	/	/	4%	/	/
Cc1ccc(C2=NN(CCC(=O)NCc3ccc4c(c3)OCO4)C(=O)CC2)cc1	-2%	-7%	-2%	7.9µM*	-3%	-30
CN1C(=O)C2(OCC(C)([N+](=O)[O-])CO2)c2ccccc21 (centres undefined)	0%	3%	0%	/	0%	9
CCOC(=O)Cc1ccc(NC(=O)N2CC(CC)Oc3ccccc32)cc1 (centres undefined)	/	/	/	1%	/	/
Cc1cc(C)c(NC(=O)Cc2ccc(-n3c(C)nc4cccnc43)cc2)c(C)c1	/	/	/	-8%	/	/
CCn1c(COc2ccc(Cl)cc2)nnc1SCc1ccc(C#N)cc1	0%	-7%	-1%	0%	3%	10
COc1cccc(OC)c1-c1nnc(-c2cn(C)c3ccccc23)o1	0%	-4%	1%	11µM*	0%	4
SMILES	B2AR arrestin	p53 reactivator	uPA generation	ClpP mod	Mito fusion act	Giardia killer
Cc1cc(NCCCN2CCOCC2)n2ncc(-c3ccc(Cl)cc3)c2n1	0%	?	6%	25µM*	-8%	7
Cc1cc(Oc2ccccc2)nc(C#N)n1	/	/	/	-2%	/	/
Cc1ccc(N2C(=O)C(CC(=O)Nc3ccc(F)cc3)N(CCC3=CCCCC3)C2=O)cc1 (centres undefined)	/	/	/	-2%	/	/
O=C(NCc1ccc2c(c1)OCO2)c1ccc(COc2cc(Cl)ccc2Cl)o1	0%	-1%	/	-3%	14µM*	-17
COC(=O)COc1cccc2c(=O)n(CC(=O)NCc3ccc(F)cc3)ccc12	0%	7%	0.63µM*	?	-2%	-18
Cc1cccc(OCC(=O)Nc2ccc(O)c(-c3nc4ccccc4o3)c2)c1	/	/	/	-1%	/	/
COc1cc2[nH]c(=O)n(CCCCCC(=O)NCCCN3CCOCC3)c(=O)c2cc1OC	0%	-4%	0%	22µM*	-6%	1
Nc1nc(Cl)nc2c1ncn2[C@H]1C[C@H](O)[C@@H](CO)O1	2%	-3%	0.32µM*	-3%	0%	?
COc1cc(CN2CCNC(=O)C2CC(=O)O)cc(OC)c1 (centres undefined)	0%	1%	1%	/	-2%	-4
Cc1ccc(C)c(OCCOCCn2c(-c3ccc(Br)cc3)nc3ccccc3c2=O)c1C	/	/	/	-1%	/	/
Cc1cc(C)nc(SCc2nc3nc(C)cc(C)n3c2Br)n1	0%	-4%	-1%	28µM*	-4%	8
C=C(C)C(=O)Nc1cccc(C2=NOC3(C2)C[C@@H](C(N)=O)N(C(=O)c2ccc(Cl)cc2)C3)c1 (some centres undefined)	-1%	-6%	3%	-1%	1%	-4
O=C(Nc1cccc(-c2nc3ccccc3[nH]2)c1)c1c(F)cccc1F	/	/	/	-28%	/	/
CCCN1CCN(CCNC(=O)Nc2cc(C)ccc2OC)CC1	/	/	/	1%	/	/
Nc1nc(N)c(N=O)c(Nc2cccc(Cl)c2)n1	/	/	/	1%	/	/
CCOC(=O)C(C(=O)OCC)C1N=C(N)N=C2Oc3ccccc3N21 (centres undefined)	0%	19%	-5%	25µM*	3%	10
CCOc1ccccc1Oc1coc2cc(O)ccc2c1=O	0%	?	-2%	32µM*	3%	-28
Cn1c(=O)c2c([nH]c(=O)n2Cc2ccc(Cl)cc2Cl)n(C)c1=O	/	/	/	-1%	/	/
CCn1c(COc2ccc(Cl)cc2)nnc1SC1CCc2ccccc2C1=O (centres undefined)	0%	4%	-1%	1%	18µM*	16
CCOC(=O)c1ccccc1NC(=O)N[C@@H](C)C(=O)OC	0%	-4%	2%	20µM*	0%	-8
Cc1ccc2cc3c(nc2c1)N(Cc1ccco1)CC3	0%	?	-7%	28µM*	2%	1
CCC(C(=O)NC(C)(C)C)n1c(-c2ccc3c(c2)OCO3)nc2ccccc21 (centres undefined)	/	/	/	4%	/	/
COc1ccc2[nH]c(=O)c(CN(Cc3nnnn3Cc3ccc(F)cc3)CC3CCCO3)cc2c1 (centres undefined)	0%	-16%	-4%	?	1%	2
Cc1cc(C)n(CCc2nc3c4ccccc4nc(N4CCN(c5ccccc5)CC4)n3n2)n1	/	/	/	-5%	/	/
